For 40 compounds, outcome results are on record in PubChem BioAssay (EPA / NIEHS).

The structures appear in SMILES notation. Results filed as inconclusive are left out. Active and inactive are the calls of the source. How the source made its calls: active means hit-call score of the fitted dose curve at least 0.9, where 1 is the maximum; inconclusive means response in the unintended direction; inactive means score below 0.9.

The assay in a line: Tanguay_ZF_120hpf_TRUN_legacy: (Legacy) Oregon State University Tanguay Lab 120 Hour Post-fertilization zebrafish Assay for Truncated Body (AID 2283655). The procedure:
Tanguay_ZF_120hpf_legacy is a whole embryo, multiplexed endpoint assay using zebrafish larvae exposed for 120 hours post fertilization on a 96-well plate.Tanguay_ZF_120hpf_TRUN_legacy is one of one assay component(s) measured or calculated from the Tanguay_ZF_120hpf_legacy assay. It is designed to make measurements of zebrafish development as detected with brightfield microscopy of developing zebrafish embryos.Data from the assay component Tanguay_ZF_120hpf_TRUN_legacy was analyzed into 1 assay endpoints. This assay endpoint, Tanguay_ZF_120hpf_TRUN_legacy, was analyzed in the positive analysis fitting direction relative to DMSO as the negative control and baseline of activity. Using a type of morphology reporter, gain-of-signal activity can be used to understand changes in developmentals as they relate to the whole embryo. To generalize the intended target to other relatable targets, this assay endpoint is annotated to the zebrafish development intended target family, where the subfamily is embryonic morphogenesis.
Zebrafish husbandry: Tropical 5D wild-type adult zebrafish were housed in at an approximate density of 1000 per 100 gallon tank at the Sinnhuber Aquatic Research Laboratory, Oregon State University, Corvallis, OR. Each tank was kept at standard laboratory conditions of 28C on a 14-h light/10-h dark photoperiod in fish water consisting of reverse osmosis water supplemented with a commercially available salt (Instant Ocean). Spawning funnels were placed into the tanks the night prior, and embryos were collected and staged. To increase bioavailability, the chorion was enzymatically removed using pronase (63.6mg/ml, >/= 3.5U/mg, Sigma-Aldrich: P5147) at 4 hours post fertilization (hpf) using a custom automated dechorionator.Chemical exposures: Six hpf dechorionated embryos were placed 1 embryo per well in a 96-well plate prefilled with 90 ul of EM using automated embryo placement systems (AEPS). Ten microliters of each row of dilution plate 2 was added to 2 exposure plates. The final DMSO concentration used was 0.64% (vol/vol). Thirty-two embryos were also exposed to 5uM trimethyltin chloride (positive control). Plates were sealed to prevent evaporation and foil covered to reduce light exposure and kept in a 28C incubator. Embryos were statically exposed until 120 hpf. At 24 hpf, embryos were assessed for photomotor response using a custom photomotor response analysis tool (PRAT) and for developmental toxicity endpoints (MO24: mortality at 24 hpf, DP: developmental progression, SM: spontaneous movement, and NC: notochord distortion). At 120 hpf, locomotor activity was measured using Viewpoint Zebralab and assessed for 18 endpoints. Zebrafish acquisition and analysis program (ZAAP), a custom program designed to inventory, acquire, and manage zebrafish data, was used to collect developmental endpoints as either present or absent (i.e., binary responses were recorded). If mortality occurred for an embryo (at either 24 or 120 hpf), the non-mortality endpoints were not measured.
`Cc1c(-c2cccnc2)c2ccccc2n1CCCCC(=O)O`: the compound was called inactive. With `CCCCC(CC)COC(=O)c1ccc(C(=O)OCC(CC)CCCC)cc1` (stereo not given) the entry was “inactive”; with `CCCCCCCCCCCCCCCO`, “inactive”; with `COC(=O)CC(=O)OC`, “inactive”. `Cc1ccc(S(=O)(=O)O)cc1C`: the call was inactive. With `CC(C)=CCC/C(C)=C\CO` the entry was “inactive”; with `C[C@](N)(Cc1ccc(O)c(O)c1)C(=O)O`, “inactive”; with `CC[C@H](C)C(=O)O[C@H]1C[C@@H](C)C=C2C=C[C@H](C)[C@H](CC[C@@H]3C[C@@H](O)CC(=O)O3)[C@H]21`, “inactive”. In the case of `CNCc1ccc(NC(=O)c2c[nH]c3c2C(=O)CCC3)cc1` it was “inactive”; in that of `CC(C)(O)c1coc(S(=O)(=O)NC(=O)Nc2c3c(cc4c2CCC4)CCC3)c1`, “inactive”. In the case of `CCOc1cccc(-n2cc(C(=O)N3CCN(c4cc(C(=O)O)c5ccccc5c4)CC3)nc2-c2ccc(C)cc2)c1` it was “inactive”; in that of `O=C(O)c1cccc(Oc2ccccc2)c1`, “inactive”. In the case of `CC(C)=CCC/C(C)=C/CO`, the outcome was inactive. In the case of `Nc1nc2ncc(CNc3ccc(C(=O)N[C@@H](CCC(=O)O)C(=O)O)cc3)nc2c(=O)[nH]1` it was “inactive”; in that of `CC(C)CCCCCCCOC(=O)CCCCC(=O)OCCCCCCCC(C)C`, “inactive”. With `CNS(=O)(=O)c1cc(C(=O)N2CCC(CCN3C4CCC3CC(n3c(C)nc5ccccc53)C4)(c3cccc(F)c3)CC2)c(Cl)cc1F` (stereo not given) the entry was “inactive”. In the case of `COc1cccc(-c2ccc(/C=C\CN3CCCCCC3)cc2Cl)c1` it was “inactive”; in that of `Cc1ccc(C)c(O)c1`, “inactive”.

For the compound `COC(=O)c1c(Cl)c(Cl)c(C(=O)OC)c(Cl)c1Cl`, the call was inactive. Regarding `COC(=O)c1ccccc1O`, the compound was classed as inactive. In the case of `O=C1CCCCCN1` it was “inactive”. In the case of `CCN(C(=O)c1cc(C)cc(OC[C@H](C)Nc2ccncc2)c1)C(C)C` it was “inactive”. With `Cn1c(=O)c2c(ncn2C)n(C)c1=O` the entry was “inactive”; with `COCCOc1cc2cc(C(=O)NC3CCN(C(C)C)CC3)n(CC(=O)Nc3ccc(Cl)cn3)c2cn1`, “inactive”. As to `Nc1cccc(N)c1`, the compound was classed as inactive. With `CCNc1ccccc1` the entry was “inactive”; with `CC[C@H]1OC(=O)[C@H](C)[C@@H](O[C@H]2C[C@@](C)(OC)[C@@H](O)[C@H](C)O2)[C@H](C)[C@@H](O[C@@H]2O[C@H](C)C[C@H](N(C)C)[C@H]2O)[C@](C)(O)C[C@@H](C)C(=O)[C@H](C)[C@@H](O)[C@]1(C)O`, “inactive”; with `CC(C)CCCCCCOC(=O)c1ccc(C(=O)OCCCCCCC(C)C)c(C(=O)OCCCCCCC(C)C)c1`, “inactive”. With `CCOCCO` the entry was “inactive”; with `O=C1CCC(N2C(=O)c3ccccc3C2=O)C(=O)N1` (stereo not given), “inactive”; with `CC(=O)OCCC(C)C`, “inactive”. `Fc1ccccc1[C@@H](F)COC1CCC(Nc2ncnc3[nH]ncc23)CC1` (stereo not given in full): the compound was called inactive.

In the case of `CC1=CC(=O)CC(C)(C)C1`, the compound was called inactive.

As to `C=CCCCCCCCCC(=O)O`, the compound was called inactive.

As to `C=CC(=C)CCC=C(C)C`, the result was inactive. In the case of `CC(=O)c1ccc2c(c1)[C@H](NC(=O)c1ccc(F)cc1)[C@@H](O)C(C)(C)O2` it was “inactive”. In the case of `Clc1nc(Cl)c(Cl)c(Cl)c1Cl` it was “inactive”; in that of `CCOCCOCCOCCO`, “inactive”; in that of `O=c1[nH]c2ccc(S(=O)CCN3CCC(Cc4ccc(F)cc4)CC3)cc2o1` (stereo not given), “inactive”. Take `CN(C)c1ccc(N=NS(=O)(=O)O)cc1`: the compound was classed as inactive.
